# Test results from PubChem BioAssay AID602438 (Sanford-Burnham Center for Chemical Genomics, 2012).
# About 3,100 (0.86%) of roughly 360,000 compounds were called active. What follows is part of a selection rich in actives, with near analogues and random picks from the rest. Unmarked numbers belong to inactive results.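 How the source made its calls: active means inhibition or corrected inhibition above about 18%, plus a signal ratio from 0.5 to 1.5 (limit read from the data, passing the limit was not always enough); inactive means the rest.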
# Target: Neuropilin-1 (Homo sapiens) (UniProt O14786)
# Sequence (O14786 whole entry, looked up): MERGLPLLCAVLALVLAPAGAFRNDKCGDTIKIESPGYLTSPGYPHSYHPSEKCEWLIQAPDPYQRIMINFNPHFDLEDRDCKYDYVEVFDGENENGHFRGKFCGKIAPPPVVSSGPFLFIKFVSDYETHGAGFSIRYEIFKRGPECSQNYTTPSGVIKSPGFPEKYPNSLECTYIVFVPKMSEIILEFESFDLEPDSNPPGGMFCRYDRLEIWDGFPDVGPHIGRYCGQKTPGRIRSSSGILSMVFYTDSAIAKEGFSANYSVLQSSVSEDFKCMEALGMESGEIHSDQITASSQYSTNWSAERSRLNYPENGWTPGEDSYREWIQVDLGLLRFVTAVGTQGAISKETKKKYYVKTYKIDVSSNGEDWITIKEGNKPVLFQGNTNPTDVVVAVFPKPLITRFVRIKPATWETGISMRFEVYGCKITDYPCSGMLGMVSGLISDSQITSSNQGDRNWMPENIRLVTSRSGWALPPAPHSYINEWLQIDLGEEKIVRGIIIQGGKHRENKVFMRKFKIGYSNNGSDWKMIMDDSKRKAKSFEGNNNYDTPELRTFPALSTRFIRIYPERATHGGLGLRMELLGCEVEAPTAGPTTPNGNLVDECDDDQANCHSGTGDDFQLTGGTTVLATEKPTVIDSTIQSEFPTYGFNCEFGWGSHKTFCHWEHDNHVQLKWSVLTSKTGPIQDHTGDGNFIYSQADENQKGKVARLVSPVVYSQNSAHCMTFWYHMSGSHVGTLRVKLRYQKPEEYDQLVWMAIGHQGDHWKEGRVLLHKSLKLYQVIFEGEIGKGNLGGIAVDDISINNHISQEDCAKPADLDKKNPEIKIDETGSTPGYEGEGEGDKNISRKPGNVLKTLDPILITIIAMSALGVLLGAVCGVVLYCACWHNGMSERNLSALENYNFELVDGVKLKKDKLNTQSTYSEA
# Test: modulators of CendR peptide binding to NRP-1, primary screen, biochemical, fluorescence polarization, uHTS (AID 602438)
# Conditions: FAM-RPARPAR peptide binding to NRP-1, fluorescence polarization; at 25 µM; stronger effect = higher value
row,Compound,inhibition
1,CCN(CC)N=Nc1cccc(NC(C)=O)c1,1.7%
2,Cc1ccc(S(=O)(=O)C2C(=O)NC3(C)CC2c2ccccc2O3)cc1 (stereo unspecified),-9.3%
3,COc1cc(OC)c2c(-c3cccc(-c4cccc(N)c4)c3)cc(=O)oc2c1,-8.2%
4,CCOCCn1[nH]c2ccccc2c1=O,8.9%
5,O=C(Cc1ccccc1Cl)N1CCN(c2ccccn2)CC1,-9.5%
6,CCc1nc2c(OCc3ccc(C(F)(F)F)cc3)cccn2c1N(C)C(=O)CC(C)C,22.7% (active)
7,COc1ccc(C)cc1Nc1n[n+](-c2ccccc2)c(-c2cccc(Cl)c2Cl)s1,9.5%
8,CCCn1c2ccccc2c2cnn(CC(=O)NCCCN3CCCCC3CC)c(=O)c21 (stereo unspecified),29.4% (active)
9,COc1ccc(Cl)cc1S(=O)(=O)N1CCN(CC(=O)C(C)(C)C)CC1,21.7% (active)
10,CC(=O)N1c2ccc(S(=O)(=O)N3CCC(C(=O)NCc4ccc(F)cc4)CC3)cc2CC1C (stereo unspecified),-3.5%
11,CC(=O)C(C)n1cnc2scc(-c3ccc(C)cc3)c2c1=O (stereo unspecified),7.4%
12,Cc1cc(OCCOc2cccc3cccnc23)c(C)cc1Cl,-14.2%
13,Nc1nc(SCc2ccc([N+](=O)[O-])cc2)c2ncn(C3OC(CO)C(O)C3O)c2n1 (stereo unspecified),-20.4%
14,CCCc1nnc(NC(=O)CCC(=O)NC2CC2)s1,-3.9%
15,O=C(C(NS(=O)(=O)c1cccc2nsnc12)c1ccccc1)N1CCN(c2ccccc2)CC1 (stereo unspecified),3.4%
16,COc1nc(-c2ccc(Cl)cc2)ccc1-c1noc(-c2cccs2)n1,49.1% (active)
17,CNS(=O)(=O)c1cccc(C(=O)NC2CCCc3ccccc32)c1 (stereo unspecified),-7.1%
18,C=CCNC(=O)COc1coc(CN2CCN(Cc3ccccc3)CC2)cc1=O,2%
19,COc1ccccc1CNC(=O)C1Cc2ccccc2C(=O)O1 (stereo unspecified),-8.4%
20,CCOC(=O)C1(C)CCCN(C(=O)c2ccc(F)c(Cl)c2)C1 (stereo unspecified),16.4%
21,CCOC(=O)N1CCN(C(=O)Cn2cnc3ccccc3c2=O)CC1,3.1%
22,COc1cc(/C=C/C(=O)OCC(=O)Nc2cccc(Oc3ccccc3)c2)ccc1O,-3.6%
23,COc1ccccc1-c1nnc2n1N=C(c1ccc(OC(F)F)c(OCC3CC3)c1)CS2,18.8% (active)

row,Compound,inhibition
1,Cc1cccc(NC(=O)CN2CCCN(S(=O)(=O)c3ccc(Br)s3)CC2)c1,1.1%
2,CCNC(=O)COC(=O)/C=C/c1c(C)nn(Cc2cccc(OC)c2)c1Cl,-6.8%
3,O=c1ccc(S(=O)(=O)N2CCCC2)cn1Cc1nc(-c2ccccc2)no1,3.3%
4,O=C1CC2(CCCCC2)Oc2ccc(OCC(=O)N3CCOCC3)cc21,0.6%
5,Cc1noc(C)c1CSc1nc2cc(S(=O)(=O)N3CCOCC3)ccc2o1,21.4% (active)
6,O=C1OC(Cc2ccccc2)C(c2ccccc2)C1=O (stereo unspecified),24.2% (active)
7,COCC1CCCN(C(=O)c2ccc3oc(C(C)C)nc3c2)C1 (stereo unspecified),-5.1%
8,O=C(OCc1ccccc1)N1CCC2CC1c1cc(N3CCN(S(=O)(=O)c4cc(Cl)cc(Cl)c4)CC3)ccc12 (stereo unspecified),7.8%
9,COC(=O)c1cc(OCC(=O)NC2CCCc3ccccc32)cc(C(=O)OC)c1 (stereo unspecified),11.6%
10,Cc1noc(C)c1CSc1nnc2ccc3ccccc3n12,10.5%
11,CN(C)CCCNC(=O)c1cc(C(=O)Cc2ccc(Cl)cc2)c[nH]1,3.7%
12,CCN(C(=O)COC(=O)c1ccccc1O)c1cccc2ccccc12,6.5%
13,COc1ccc(C(=O)NCc2ccc(Cl)cc2)cc1S(=O)(=O)N1CCCC1,4.6%
14,COc1ccccc1CCNS(=O)(=O)c1cc2c3c(c1)C(C)C(=O)N3CCC2 (stereo unspecified),-11.3%
15,COc1ccccc1N(CCOc1ccccc1)S(=O)(=O)c1ccccc1,26.1% (active)
16,COc1ccc(Cl)cc1NC(=O)C(C)N1CCc2ccccc21 (stereo unspecified),23.1% (active)
17,COc1ccc2c(c1)C(NS(=O)(=O)OCC(Cl)(Cl)Cl)CCC2 (stereo unspecified),20.7% (active)
18,O=C(O)C(c1ccccc1)C1(O)CCCCC1 (stereo unspecified),-0.6%
19,O=C(O)CCCN1C(=O)C2C3c4ccccc4C(c4ccccc43)[C@@H]2C1=O (stereo partly specified),-2%
20,CC(=O)OCc1cc(=O)n(C)c(=O)n1C,14.5%
21,CC1(C)C2CC[C@]3(C)C(CC=C4[C@@H]5C[C@@](C)(CO)CC[C@]5(C(=O)O)CC[C@]43C)[C@@]2(C)CC[C@@H]1O (stereo partly specified),-11.3%
22,CC(=O)Nc1cccc(NC(=O)CSc2nccn2Cc2ccc(F)cc2)c1,0.6%
23,COc1cc(NC(=O)COC(=O)c2ccc([N+](=O)[O-])s2)cc(OC)c1OC,-5.2%

row,Compound,inhibition
1,COc1cc2c(cc1O)C(SC)=NC(C)(C)C2,9%
2,COC(=O)Nc1nc2ccc(Sc3ccccc3)cc2[nH]1,-0.3%
3,Cc1cc(Cl)c2oc(C(=O)NC(C)c3ccncn3)c(C)c2c1 (stereo unspecified),1.3%
4,CCc1nnc(NC(=O)c2ccc(S(=O)(=O)NC3CCCCC3)cc2)s1,-10.5%
5,CCc1cc2c(=O)c(-c3nc4ccccc4n3C)c(CCCC(=O)O)oc2cc1OC(=O)C(C)(C)C,3.6%
6,COc1ccc([N+](=O)[O-])cc1N(CC(O)Cn1nnc2ccccc21)S(=O)(=O)c1ccc(C)cc1 (stereo unspecified),7%
7,CCN(CC)C(=O)COc1coc(CN2CCN(Cc3ccccc3)CC2)cc1=O,0.6%
8,Cc1ccc(C(CC(=O)O)NC(=O)c2ccc(S(=O)(=O)N3CCCC3)cc2)cc1 (stereo unspecified),-5.6%
9,CC(C)(C)OC(=O)C[C@@H]1C/C=C\C[C@@H](CC(=O)N(CCO)Cc2ccccc2)C(=O)N[C@H](Cc2ccccc2)COC1=O,-9.4%
10,COc1ccccc1NC(=O)CCCc1c[nH]c2ccccc12,65.3% (active)
11,O=C(COC(=O)c1ccccn1)NNC(=O)c1ccc([N+](=O)[O-])cc1,2.2%
12,CCCCCNC(=O)c1cccnc1SCC(=O)Nc1ccccc1OC,-0.3%
13,Cc1ccc([C@@H]2CC=C(C(=O)O)[C@H](c3cccc(Cl)c3)N2S(=O)(=O)c2ccc(C)cc2)cc1,-10.9%
14,CC1O[C@H](OC2C(COC3OC(CO)C(O)[C@H](O)C3O)OC(OC3CC[C@]4(C)C(CC[C@@]5(C)[C@@H]4C=C[C@]46OC[C@@]7(CCC(C)(C)C[C@H]74)C(O)C[C@@]56C)C3(C)C)C(O)C2O)C(O)C(O)C1O (stereo partly specified),23.7% (active)
15,CCOC(=O)c1[nH]c2ccc(C)cc2c1N=C(C)N(C)C,28.1% (active)
16,COc1ccc(Cl)cc1NC(=O)CN(C)C(=O)CCCc1c[nH]c2ccccc12,7.5%
17,CC1C(=O)N(Cc2cn(CC3CCCCC3)nn2)CCS(=O)(=O)N1Cc1ccc(-c2cccc(N(C)C)c2)cc1 (stereo unspecified),-7%
18,Cc1ccc(-c2noc(-c3ccccc3C(=O)NCC3CCCO3)n2)cc1 (stereo unspecified),28% (active)
19,CC(=O)N1c2ccc(S(=O)(=O)N3CCC(C(=O)NC4CCCCC4C)CC3)cc2CC1C (stereo unspecified),21.3% (active)
20,CCCCNC(=O)C1(O)c2ccccc2NC(=O)N1c1ccc(Cl)cc1 (stereo unspecified),3.9%
21,Cc1ccc(F)c(S(=O)(=O)NC(=O)C2(C)CCN2C(=O)c2ccco2)c1 (stereo unspecified),24.2% (active)
22,CCN(CC)c1ccc(C2C3CCCCC3(O)CCN2CC(=O)Nc2ccccc2)cc1 (stereo unspecified),-12.5%
23,CCC(NC(=O)c1cc(COc2ccc(F)c(F)c2)on1)c1ccncc1 (stereo unspecified),1.4%

row,Compound,inhibition
1,Cc1ccc(S(=O)(=O)N(CC(O)CN2CCCCC2)c2cccc([N+](=O)[O-])c2)cc1 (stereo unspecified),-0.8%
2,Cc1c(C(C)CCCO)oc(=O)c2c1Oc1c(C)c(C(C)C[C@@H](C)O)oc(=O)c1C2 (stereo partly specified),13.8%
3,C[C@H](CO)N1C[C@H](C)[C@@H](CN(C)C(=O)c2cnccn2)Oc2ncc(Br)cc2C1=O,2.9%
4,Nc1cccc(-c2cncc(N3CCN(Cc4ccccn4)CC3)n2)c1,1.6%
5,CCOc1ccc(NC(=O)CC(Cc2ccc(Cl)cc2)C(=O)O)cc1 (stereo unspecified),1.1%
6,COc1cc([N+](=O)[O-])ccc1NC(=S)N1CCN(c2ccccn2)CC1,32.1% (active)
7,C=CCn1nc(-c2ccccc2)c2c(C)onc2c1=O,-1.4%
8,Cc1ccc(-n2c(SCC(=O)NCc3ccc4c(c3)OCO4)nnc2-c2cccnc2)c(C)c1,8.7%
9,COCCCNC(=O)c1c(F)c(F)c(F)c(F)c1F,8.4%
10,CC1(c2cccc(Br)c2)NC(=O)N(CC(=O)NCCC2=CCCCC2)C1=O (stereo unspecified),6.7%
11,O=C(Cc1ccccc1)Nc1cccc(C(=O)N/N=C/c2ccco2)c1,-32.3%
12,COc1ccccc1OCCC(=O)OCC(=O)NC(=O)NC(C)(C)C,-7.2%
13,CCN(Cc1ccncc1)C(=O)CCc1ccccc1,9.5%
14,COc1cc2c(C(=O)O)c(C)n(C)c2c2ccccc12,-42.6%
15,COc1ccc(COCCN2CCN(S(=O)(=O)c3ccccc3)CCC2=O)cc1,28.5% (active)
16,CCOC(=O)C(C)n1cnc2scc(-c3ccc(C)c(C)c3)c2c1=O (stereo unspecified),9.9%
17,CC1CCN(C(=O)/C(=C\c2ccccc2F)NC(=O)c2ccccc2)CC1,9.8%
18,CCOC(=O)N1CCN(C(=O)C(C)NC(=O)c2ccco2)CC1 (stereo unspecified),5.9%
19,CC1CC1C(=O)OCC(=O)Nc1cccc(F)c1 (stereo unspecified),5.8%
20,COc1ccc(CN(C)C(C)C(=O)NC2CCCc3ccccc32)cc1 (stereo unspecified),-9.8%
21,CCCOc1ccc(CNC(=O)C2CCN(c3nn4c(=O)cc(C)nc4s3)CC2)cc1,-7.5%
22,CCOC(=O)C1=CCC(c2ccc(F)cc2)N(S(=O)(=O)c2ccc(C)cc2)C1 (stereo unspecified),19.9% (active)
